# Source: ChEMBL document CHEMBL2218924, “A broad activity screen in support of a chemogenomic map for kinase signalling research and drug discovery” (Biochem J, 2013)
# Tests used:
# [1] = target: Mitogen-activated protein kinase kinase kinase 9 (Homo sapiens) (UniProt P80192); conditions: at 1 µM
# [2] = target: Mitogen-activated protein kinase kinase kinase 9 (Homo sapiens) (UniProt P80192); conditions: at 10 µM
# [3] = target: Serine/threonine-protein kinase MRCK alpha (Homo sapiens) (UniProt Q5VT25); conditions: at 1 µM
# Sequence of Serine/threonine-protein kinase MRCK alpha (Homo sapiens) (Q5VT25 whole entry): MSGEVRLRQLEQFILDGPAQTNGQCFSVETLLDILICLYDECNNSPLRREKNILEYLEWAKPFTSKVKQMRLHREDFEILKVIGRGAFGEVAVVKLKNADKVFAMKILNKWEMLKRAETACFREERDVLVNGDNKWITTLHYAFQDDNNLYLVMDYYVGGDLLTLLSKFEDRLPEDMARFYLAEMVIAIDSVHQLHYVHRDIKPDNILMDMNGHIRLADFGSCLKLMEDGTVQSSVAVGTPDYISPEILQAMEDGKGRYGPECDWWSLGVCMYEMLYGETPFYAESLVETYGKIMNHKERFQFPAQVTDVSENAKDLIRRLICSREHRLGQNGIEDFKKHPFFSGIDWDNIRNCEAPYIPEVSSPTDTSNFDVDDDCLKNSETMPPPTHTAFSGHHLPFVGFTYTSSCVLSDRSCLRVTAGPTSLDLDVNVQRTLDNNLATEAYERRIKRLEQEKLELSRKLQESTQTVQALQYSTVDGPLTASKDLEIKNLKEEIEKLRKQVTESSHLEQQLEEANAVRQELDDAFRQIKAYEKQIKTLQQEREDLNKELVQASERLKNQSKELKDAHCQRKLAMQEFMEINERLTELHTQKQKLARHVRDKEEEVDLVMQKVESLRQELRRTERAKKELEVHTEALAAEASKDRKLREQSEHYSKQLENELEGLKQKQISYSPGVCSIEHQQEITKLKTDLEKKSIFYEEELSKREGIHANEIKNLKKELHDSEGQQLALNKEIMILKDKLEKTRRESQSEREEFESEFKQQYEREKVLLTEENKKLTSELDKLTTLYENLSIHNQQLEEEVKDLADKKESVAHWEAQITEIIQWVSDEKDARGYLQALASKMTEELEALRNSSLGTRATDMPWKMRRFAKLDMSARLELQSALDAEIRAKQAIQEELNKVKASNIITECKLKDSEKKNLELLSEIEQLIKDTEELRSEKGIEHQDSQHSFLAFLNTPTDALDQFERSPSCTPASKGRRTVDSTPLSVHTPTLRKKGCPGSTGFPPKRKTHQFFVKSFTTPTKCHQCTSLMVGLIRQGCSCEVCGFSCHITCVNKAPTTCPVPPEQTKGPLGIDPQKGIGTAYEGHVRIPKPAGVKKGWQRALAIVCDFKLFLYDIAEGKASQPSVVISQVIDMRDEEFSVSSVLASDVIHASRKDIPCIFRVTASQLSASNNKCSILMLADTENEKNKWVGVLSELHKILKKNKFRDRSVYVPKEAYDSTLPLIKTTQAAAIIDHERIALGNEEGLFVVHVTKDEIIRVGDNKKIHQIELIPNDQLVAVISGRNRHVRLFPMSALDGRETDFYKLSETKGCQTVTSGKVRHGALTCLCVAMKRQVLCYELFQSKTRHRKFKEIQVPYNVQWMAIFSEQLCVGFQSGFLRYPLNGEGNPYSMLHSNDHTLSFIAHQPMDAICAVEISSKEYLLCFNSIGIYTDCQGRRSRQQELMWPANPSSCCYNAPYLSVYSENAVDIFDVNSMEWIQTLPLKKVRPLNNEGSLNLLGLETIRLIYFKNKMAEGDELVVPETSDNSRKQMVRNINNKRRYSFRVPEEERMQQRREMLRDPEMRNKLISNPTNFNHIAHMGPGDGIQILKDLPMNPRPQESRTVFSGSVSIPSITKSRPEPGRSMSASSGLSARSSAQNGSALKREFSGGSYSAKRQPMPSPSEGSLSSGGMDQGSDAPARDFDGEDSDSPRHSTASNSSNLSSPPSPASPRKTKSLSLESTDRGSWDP
# [4] = target: Serine/threonine-protein kinase MRCK beta (Homo sapiens) (UniProt Q9Y5S2); conditions: at 1 µM
# [5] = target: Ribosomal protein S6 kinase alpha-5 (Homo sapiens) (UniProt O75582); conditions: at 1 µM
# Sequence of Ribosomal protein S6 kinase alpha-5 (Homo sapiens) (O75582 whole entry, looked up): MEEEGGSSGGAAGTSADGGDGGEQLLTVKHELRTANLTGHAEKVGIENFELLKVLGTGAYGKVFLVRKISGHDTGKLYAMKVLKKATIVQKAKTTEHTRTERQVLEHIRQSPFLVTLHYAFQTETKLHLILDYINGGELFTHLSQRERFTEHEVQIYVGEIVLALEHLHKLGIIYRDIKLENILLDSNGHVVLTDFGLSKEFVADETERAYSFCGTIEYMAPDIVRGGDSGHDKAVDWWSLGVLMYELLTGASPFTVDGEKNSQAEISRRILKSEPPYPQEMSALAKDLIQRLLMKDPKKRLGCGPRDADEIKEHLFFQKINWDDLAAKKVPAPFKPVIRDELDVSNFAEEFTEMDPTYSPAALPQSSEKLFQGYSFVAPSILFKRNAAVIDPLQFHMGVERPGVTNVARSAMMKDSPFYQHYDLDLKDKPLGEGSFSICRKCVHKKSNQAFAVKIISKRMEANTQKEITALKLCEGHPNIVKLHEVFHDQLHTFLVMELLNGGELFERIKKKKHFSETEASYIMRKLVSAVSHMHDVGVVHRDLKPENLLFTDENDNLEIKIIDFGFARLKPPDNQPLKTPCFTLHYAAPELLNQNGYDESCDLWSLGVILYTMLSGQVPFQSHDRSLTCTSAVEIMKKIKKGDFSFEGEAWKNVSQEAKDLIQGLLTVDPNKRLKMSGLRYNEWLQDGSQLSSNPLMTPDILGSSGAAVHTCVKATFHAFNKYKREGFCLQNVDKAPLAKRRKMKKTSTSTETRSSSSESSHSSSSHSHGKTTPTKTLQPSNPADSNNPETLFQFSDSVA
# [6] = target: Ribosomal protein S6 kinase alpha-5 (Homo sapiens) (UniProt O75582); conditions: at 10 µM
# [7] = target: Myosin light chain kinase, smooth muscle (Homo sapiens) (UniProt Q15746); conditions: at 10 µM
# Sequence of Myosin light chain kinase, smooth muscle (Homo sapiens) (Q15746 whole entry): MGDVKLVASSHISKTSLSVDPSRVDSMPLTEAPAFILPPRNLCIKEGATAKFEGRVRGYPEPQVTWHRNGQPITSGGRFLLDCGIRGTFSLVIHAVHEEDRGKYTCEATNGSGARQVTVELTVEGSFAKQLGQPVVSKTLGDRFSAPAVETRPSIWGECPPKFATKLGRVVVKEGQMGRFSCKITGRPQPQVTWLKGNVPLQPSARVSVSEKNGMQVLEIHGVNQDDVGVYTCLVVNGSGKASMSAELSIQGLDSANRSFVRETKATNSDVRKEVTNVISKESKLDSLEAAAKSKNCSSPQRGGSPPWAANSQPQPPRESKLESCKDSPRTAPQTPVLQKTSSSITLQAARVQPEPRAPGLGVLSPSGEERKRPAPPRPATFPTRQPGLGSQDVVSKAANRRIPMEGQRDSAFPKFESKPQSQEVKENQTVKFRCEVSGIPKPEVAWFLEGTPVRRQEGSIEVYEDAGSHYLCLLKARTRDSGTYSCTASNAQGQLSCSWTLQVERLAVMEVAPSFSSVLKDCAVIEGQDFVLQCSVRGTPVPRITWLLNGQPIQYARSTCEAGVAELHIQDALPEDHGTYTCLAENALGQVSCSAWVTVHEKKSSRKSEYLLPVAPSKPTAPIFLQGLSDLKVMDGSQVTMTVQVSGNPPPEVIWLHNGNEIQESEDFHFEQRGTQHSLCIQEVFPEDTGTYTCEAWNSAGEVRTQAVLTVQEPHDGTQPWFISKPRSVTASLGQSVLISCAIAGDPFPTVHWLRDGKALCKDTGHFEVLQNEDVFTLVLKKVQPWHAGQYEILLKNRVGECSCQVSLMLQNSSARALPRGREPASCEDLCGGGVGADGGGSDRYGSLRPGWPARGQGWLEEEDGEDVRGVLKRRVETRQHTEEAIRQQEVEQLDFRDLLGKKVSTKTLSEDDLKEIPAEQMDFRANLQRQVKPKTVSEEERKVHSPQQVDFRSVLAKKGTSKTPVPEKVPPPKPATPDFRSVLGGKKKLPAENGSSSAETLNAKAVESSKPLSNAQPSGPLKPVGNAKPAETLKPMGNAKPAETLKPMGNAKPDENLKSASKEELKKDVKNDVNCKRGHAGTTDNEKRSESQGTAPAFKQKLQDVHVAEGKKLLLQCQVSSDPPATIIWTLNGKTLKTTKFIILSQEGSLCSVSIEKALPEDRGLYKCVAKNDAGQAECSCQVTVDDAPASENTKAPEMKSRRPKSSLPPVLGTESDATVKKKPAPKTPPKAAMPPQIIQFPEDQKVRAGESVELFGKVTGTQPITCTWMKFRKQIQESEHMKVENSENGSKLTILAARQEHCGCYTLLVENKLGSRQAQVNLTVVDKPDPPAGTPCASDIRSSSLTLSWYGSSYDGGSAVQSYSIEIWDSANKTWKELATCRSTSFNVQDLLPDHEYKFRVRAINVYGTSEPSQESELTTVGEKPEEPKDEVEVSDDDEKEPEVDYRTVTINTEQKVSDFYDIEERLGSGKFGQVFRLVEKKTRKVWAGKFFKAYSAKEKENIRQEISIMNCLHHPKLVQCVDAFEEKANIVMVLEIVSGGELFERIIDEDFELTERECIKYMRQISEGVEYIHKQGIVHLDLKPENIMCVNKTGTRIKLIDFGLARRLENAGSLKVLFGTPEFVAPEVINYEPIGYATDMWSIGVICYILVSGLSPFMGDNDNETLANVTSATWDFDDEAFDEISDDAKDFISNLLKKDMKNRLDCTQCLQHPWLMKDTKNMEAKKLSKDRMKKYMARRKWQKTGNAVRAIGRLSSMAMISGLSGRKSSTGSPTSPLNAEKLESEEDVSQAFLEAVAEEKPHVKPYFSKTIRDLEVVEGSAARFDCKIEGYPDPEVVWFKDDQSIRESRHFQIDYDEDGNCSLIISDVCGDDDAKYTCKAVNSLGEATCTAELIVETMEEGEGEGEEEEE
# [8] = target: Serine/threonine-protein kinase MRCK beta (Homo sapiens) (UniProt Q9Y5S2); conditions: at 10 µM
# [9] = target: Serine/threonine-protein kinase MRCK alpha (Homo sapiens) (UniProt Q5VT25); conditions: at 10 µM
# [10] = target: Myosin light chain kinase, smooth muscle (Homo sapiens) (UniProt Q15746); conditions: at 1 µM
Compound,residual activity [1] [%],residual activity [2] [%],residual activity [3] [%],residual activity [4] [%],residual activity [5] [%],residual activity [6] [%],residual activity [7] [%],residual activity [8] [%],residual activity [9] [%],residual activity [10] [%]
CC(C)(C)c1cc(C=C(C#N)C#N)cc(Br)c1O,104,97,108,115,122,97,–,–,–,–
CC(C)[C@H](CO)Nc1nc(Nc2cccc(Cl)c2)c2ncn(C(C)C)c2n1,10,1,–,98,–,–,46,88,–,–
c1cc(-c2cnn3cc(-c4ccc(OCCN5CCCCC5)cc4)cnc23)ccn1,78,17,121,106,121,60,71,–,118,–
COc1cc(OC)c(/C=C2\C(=O)Nc3ccccc32)c(OC)c1,92,65,–,83,–,–,77,84,–,88
CCc1nc(-c2ccc(OC)cc2)[nH]c1-c1ccncc1,–,–,115,–,108,112,–,–,114,–
O=[N+]([O-])/C=C/c1ccc2c(c1)OCO2,100,111,106,83,125,110,82,89,100,89
O=C1Nc2ccc3ncsc3c2/C1=C/c1c[nH]cn1,9,2,104,75,43,7,11,49,90,25
O=C1NC(=O)c2c1c1c3ccccc3n3c1c1c2c2ccccc2n1C1CCC3O1,1,2,–,–,41,33,65,–,–,90
O=c1[nH]c2ccccc2n1C1CCN(Cc2ccc(-c3nc4cc5[nH]cnc5cc4nc3-c3ccccc3)cc2)CC1,98,100,122,96,132,106,4,82,128,76
CN[C@@H]1C[C@H]2O[C@@](C)([C@@H]1OC)n1c3ccccc3c3c4c(c5c6ccccc6n2c5c31)C(=O)NC4,0,1,–,–,–,–,1,–,–,0
CCn1cnc2c(Nc3cccc(Cl)c3)nc(N[C@@H]3CCCC[C@@H]3N)nc21,16,2,–,94,–,–,46,78,–,94
C[S+]([O-])c1ccc(-c2nc(-c3ccc(F)cc3)c(-c3ccncc3)[nH]2)cc1 (stereo not given),101,–,106,113,97,98,89,110,119,118
O=C1c2ccccc2-c2nc3nnnn3nc21,103,102,107,116,145,–,104,–,100,79
COc1ccc2c(c[n+](C)c3c4cc5c(cc4ccc23)OCO5)c1OC,–,81,85,90,–,–,–,81,84,78
COc1ccc2c(c1)/C(=C/c1cnc[nH]1)C(=O)N2,25,4,129,–,–,–,–,–,100,–
COC(=O)[C@@]1(O)C[C@H]2O[C@]1(C)n1c3ccccc3c3c4c(c5c6ccccc6n2c5c31)C(=O)NC4,1,0,71,33,5,0,2,5,23,1
COc1cc2ncnc(Nc3ccc(OCc4ccccc4)cc3)c2cc1OC,81,56,121,95,–,–,90,95,117,84
